# Measured values taken from paper PMC7862700, “An all-to-all approach to the identification of sequence-specific readers for epigenetic DNA modifications on cytosine”.
# How the values were obtained:
# Assay in all cases: DAPPL (digital affinity profiling via proximity ligation, sequencing); 10 mM Tris-HCl pH 7.5, 50 mM NaCl, 1 mM DTT, 4% glycerol, room temperature, 30 min; GST-TFs on glutathione beads, 16-mer random dsDNA library, 0.1% formaldehyde crosslink after washing; high values mean tight binding
# FLI1 = molecular target: T1, FLI1 (Homo sapiens, UniProt Q01543 1-452); details: protein: recombinant; tags: N-terminal GST; dsDNA, one strand shown
# T1 sequence: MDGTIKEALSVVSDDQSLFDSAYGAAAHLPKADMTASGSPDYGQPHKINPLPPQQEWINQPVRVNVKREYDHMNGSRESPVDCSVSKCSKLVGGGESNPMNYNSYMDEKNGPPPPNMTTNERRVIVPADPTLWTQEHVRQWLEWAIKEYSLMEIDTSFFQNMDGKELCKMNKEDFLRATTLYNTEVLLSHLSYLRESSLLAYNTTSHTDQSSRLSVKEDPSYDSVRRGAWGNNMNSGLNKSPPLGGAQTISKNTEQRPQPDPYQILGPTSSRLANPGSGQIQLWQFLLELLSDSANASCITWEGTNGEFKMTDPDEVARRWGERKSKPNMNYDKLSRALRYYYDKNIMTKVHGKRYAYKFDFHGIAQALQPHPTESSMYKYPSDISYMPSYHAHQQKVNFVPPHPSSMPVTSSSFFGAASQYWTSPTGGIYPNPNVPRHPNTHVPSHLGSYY
# How it was run: (§1)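 Pools of DNA-barcoded human transcription factors, expressed in yeast as GST fusions on glutathione beads and combined with a tag-only sample, were incubated with 200 nmole of a 16-mer random double-stranded DNA library. Incubation took 30 min at room temperature in Tris/NaCl/DTT/glycerol buffer and was followed by washing, 0.1% formaldehyde crosslinking, proximity ligation (BsaI/T4 ligase, 1 h, 37 °C), PCR amplification and sequencing on an Illumina NextSeq500. Binding signal is the ratio of a hexamer's read frequency for a factor to its frequency for the tag-only sample.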
# ELK1 = molecular target: T2, ELK1 (Homo sapiens, UniProt P19419 1-428); details: protein: recombinant; tags: N-terminal GST; dsDNA, one strand shown
# T2 sequence: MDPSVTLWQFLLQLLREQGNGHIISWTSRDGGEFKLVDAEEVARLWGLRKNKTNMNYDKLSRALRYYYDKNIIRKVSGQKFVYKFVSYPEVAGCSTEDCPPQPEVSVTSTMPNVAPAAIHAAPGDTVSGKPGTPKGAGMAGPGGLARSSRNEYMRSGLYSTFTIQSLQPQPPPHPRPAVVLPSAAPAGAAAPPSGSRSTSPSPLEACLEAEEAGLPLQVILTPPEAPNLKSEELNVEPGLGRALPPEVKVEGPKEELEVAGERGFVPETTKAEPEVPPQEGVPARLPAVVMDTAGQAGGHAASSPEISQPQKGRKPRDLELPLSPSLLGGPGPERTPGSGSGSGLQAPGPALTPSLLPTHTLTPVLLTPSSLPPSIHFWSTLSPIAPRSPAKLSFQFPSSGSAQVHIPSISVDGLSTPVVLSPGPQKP
# How it was run: as §1
# GABPA = molecular target: T3, GABPA (Homo sapiens, UniProt Q06546 1-454); details: protein: recombinant; tags: N-terminal GST; dsDNA, one strand shown
# T3 sequence: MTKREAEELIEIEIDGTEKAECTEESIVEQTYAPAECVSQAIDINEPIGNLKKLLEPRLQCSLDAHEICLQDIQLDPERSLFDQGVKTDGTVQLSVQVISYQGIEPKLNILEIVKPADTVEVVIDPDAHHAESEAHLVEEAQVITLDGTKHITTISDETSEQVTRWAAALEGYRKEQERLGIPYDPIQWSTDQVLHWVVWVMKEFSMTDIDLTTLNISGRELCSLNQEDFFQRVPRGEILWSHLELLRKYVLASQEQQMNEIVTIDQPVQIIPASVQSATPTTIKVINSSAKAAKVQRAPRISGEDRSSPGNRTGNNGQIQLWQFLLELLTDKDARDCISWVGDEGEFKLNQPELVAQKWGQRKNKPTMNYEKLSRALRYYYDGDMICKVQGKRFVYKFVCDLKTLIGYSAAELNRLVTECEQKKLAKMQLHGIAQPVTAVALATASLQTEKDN
# How it was run: as §1
# ERG = molecular target: T4, ERG (Homo sapiens, UniProt P11308 1-479); details: protein: recombinant; tags: N-terminal GST; dsDNA, one strand shown
# T4 sequence: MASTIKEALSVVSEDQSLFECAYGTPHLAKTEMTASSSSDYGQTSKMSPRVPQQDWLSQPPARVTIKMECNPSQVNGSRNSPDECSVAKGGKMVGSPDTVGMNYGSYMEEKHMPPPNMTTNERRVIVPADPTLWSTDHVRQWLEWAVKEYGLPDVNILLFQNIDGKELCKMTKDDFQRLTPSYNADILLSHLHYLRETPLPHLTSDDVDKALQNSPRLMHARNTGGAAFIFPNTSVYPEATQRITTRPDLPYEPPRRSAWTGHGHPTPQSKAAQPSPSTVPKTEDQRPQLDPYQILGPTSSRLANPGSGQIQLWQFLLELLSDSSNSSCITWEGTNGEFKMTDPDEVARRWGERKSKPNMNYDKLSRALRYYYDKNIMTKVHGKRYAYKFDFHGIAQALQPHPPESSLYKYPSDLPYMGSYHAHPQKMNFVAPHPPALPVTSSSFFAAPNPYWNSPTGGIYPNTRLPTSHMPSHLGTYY
# How it was run: as §1
# ELF1 = ELF1 (Homo sapiens, UniProt P32519 1-619); details: protein: recombinant; tags: N-terminal GST; dsDNA, one strand shown
# ELF1, sequence (P32519 whole entry): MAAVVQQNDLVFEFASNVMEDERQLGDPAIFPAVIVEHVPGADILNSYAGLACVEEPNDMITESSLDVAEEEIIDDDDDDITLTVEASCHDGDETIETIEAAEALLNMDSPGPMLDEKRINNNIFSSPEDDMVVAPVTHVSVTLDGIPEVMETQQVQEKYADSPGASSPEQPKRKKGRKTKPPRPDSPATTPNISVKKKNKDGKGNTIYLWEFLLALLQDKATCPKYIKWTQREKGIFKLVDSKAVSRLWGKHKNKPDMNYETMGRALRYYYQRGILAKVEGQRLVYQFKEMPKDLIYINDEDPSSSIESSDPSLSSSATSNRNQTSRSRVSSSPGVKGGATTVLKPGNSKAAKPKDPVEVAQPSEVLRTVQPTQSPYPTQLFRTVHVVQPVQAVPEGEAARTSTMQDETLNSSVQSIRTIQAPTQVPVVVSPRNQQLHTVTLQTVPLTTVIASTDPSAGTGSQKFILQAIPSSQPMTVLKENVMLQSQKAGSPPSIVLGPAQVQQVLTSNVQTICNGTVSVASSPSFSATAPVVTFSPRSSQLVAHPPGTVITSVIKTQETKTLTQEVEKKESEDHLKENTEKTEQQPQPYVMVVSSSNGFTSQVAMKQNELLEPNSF
# How it was run: as §1
# EHF = molecular target: T5, EHF (Homo sapiens, UniProt Q9NZC4 1-300); details: protein: recombinant; tags: N-terminal GST; dsDNA, one strand shown
# T5 sequence: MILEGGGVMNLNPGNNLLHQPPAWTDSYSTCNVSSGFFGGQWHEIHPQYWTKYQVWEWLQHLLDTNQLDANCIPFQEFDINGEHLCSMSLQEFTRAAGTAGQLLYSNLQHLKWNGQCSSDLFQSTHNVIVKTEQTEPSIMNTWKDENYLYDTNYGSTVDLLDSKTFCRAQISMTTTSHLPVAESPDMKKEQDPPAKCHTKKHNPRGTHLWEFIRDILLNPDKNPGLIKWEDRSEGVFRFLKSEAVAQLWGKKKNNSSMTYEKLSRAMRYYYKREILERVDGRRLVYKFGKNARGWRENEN
# How it was run: as §1
# SPI1 = SPI1 (Homo sapiens, UniProt P17947 1-270); details: protein: recombinant; tags: N-terminal GST; dsDNA, one strand shown
# How it was run: as §1
# SPIB = SPIB (Homo sapiens, UniProt Q01892 1-262); details: protein: recombinant; tags: N-terminal GST; dsDNA, one strand shown
# SPIB, sequence (Q01892 whole entry): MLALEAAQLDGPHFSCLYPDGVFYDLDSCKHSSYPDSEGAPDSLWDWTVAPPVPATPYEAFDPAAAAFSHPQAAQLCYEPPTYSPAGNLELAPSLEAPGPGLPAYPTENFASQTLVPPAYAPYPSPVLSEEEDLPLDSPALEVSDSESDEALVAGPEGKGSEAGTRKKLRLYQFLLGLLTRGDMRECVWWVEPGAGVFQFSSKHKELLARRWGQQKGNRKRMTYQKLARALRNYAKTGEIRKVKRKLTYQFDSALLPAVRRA
# How it was run: as §1
# ELK3 = molecular target: T6, ELK3 (Homo sapiens, UniProt P41970 1-407); details: protein: recombinant; tags: N-terminal GST; dsDNA, one strand shown
# T6 sequence: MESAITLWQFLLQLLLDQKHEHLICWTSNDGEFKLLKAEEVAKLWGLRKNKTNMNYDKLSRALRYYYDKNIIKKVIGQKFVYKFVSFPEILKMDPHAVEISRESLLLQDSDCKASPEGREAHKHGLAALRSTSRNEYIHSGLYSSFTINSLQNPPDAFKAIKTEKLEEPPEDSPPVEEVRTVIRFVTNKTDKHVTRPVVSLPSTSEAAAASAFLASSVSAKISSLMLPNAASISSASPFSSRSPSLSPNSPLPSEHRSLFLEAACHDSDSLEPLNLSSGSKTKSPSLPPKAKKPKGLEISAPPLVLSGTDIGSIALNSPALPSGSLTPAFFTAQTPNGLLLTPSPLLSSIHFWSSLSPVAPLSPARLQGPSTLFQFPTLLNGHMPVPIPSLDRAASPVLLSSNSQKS
# How it was run: as §1
# FEV = molecular target: T7, FEV (Homo sapiens, UniProt Q99581 1-238); details: protein: recombinant; tags: N-terminal GST; dsDNA, one strand shown
# T7 sequence: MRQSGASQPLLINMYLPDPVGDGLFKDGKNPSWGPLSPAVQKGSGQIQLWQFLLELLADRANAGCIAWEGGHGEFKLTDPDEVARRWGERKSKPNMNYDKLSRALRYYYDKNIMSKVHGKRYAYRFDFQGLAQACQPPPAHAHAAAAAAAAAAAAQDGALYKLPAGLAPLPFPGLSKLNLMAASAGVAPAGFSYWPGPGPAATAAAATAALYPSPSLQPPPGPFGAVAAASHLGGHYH
# How it was run: as §1
# ETV5 = ETV5 (Homo sapiens, UniProt P41161 1-510); details: protein: recombinant; tags: N-terminal GST; dsDNA, one strand shown
# ETV5, sequence (P41161 whole entry): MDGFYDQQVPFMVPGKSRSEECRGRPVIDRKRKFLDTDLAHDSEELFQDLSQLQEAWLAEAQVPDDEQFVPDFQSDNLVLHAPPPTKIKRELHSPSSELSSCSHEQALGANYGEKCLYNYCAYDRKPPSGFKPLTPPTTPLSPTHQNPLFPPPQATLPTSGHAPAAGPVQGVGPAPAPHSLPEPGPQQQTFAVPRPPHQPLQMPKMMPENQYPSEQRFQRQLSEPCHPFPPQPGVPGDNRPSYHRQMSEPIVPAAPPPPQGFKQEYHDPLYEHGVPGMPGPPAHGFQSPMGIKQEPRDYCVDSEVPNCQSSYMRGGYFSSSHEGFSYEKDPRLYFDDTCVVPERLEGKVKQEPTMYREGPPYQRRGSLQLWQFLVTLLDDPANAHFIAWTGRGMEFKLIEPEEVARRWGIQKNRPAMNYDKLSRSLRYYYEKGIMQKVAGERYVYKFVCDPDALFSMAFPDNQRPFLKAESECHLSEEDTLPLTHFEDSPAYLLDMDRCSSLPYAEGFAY
# How it was run: as §1
# HSF1 = HSF1 (Homo sapiens, UniProt Q00613 1-529); details: protein: recombinant; tags: N-terminal GST; chain copies: 3; dsDNA, one strand shown
# HSF1, sequence (Q00613 whole entry): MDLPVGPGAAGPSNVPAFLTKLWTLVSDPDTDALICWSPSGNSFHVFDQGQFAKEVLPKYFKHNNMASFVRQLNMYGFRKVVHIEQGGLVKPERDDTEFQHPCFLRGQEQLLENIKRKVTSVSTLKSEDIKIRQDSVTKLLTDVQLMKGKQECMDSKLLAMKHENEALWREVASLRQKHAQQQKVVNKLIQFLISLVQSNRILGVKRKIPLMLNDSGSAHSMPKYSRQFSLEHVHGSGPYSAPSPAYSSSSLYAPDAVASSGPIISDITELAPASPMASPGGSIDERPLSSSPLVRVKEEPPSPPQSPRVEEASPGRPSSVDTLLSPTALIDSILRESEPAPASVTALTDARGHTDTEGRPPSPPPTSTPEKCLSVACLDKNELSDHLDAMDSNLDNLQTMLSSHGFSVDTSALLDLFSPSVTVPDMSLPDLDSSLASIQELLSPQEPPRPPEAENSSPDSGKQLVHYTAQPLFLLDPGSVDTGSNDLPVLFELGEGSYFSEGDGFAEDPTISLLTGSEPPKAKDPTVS
# How it was run: as §1
# SPIC = molecular target: T8, SPIC (Homo sapiens, UniProt Q8N5J4 1-248); details: protein: recombinant; tags: N-terminal GST; dsDNA, one strand shown
# T8 sequence: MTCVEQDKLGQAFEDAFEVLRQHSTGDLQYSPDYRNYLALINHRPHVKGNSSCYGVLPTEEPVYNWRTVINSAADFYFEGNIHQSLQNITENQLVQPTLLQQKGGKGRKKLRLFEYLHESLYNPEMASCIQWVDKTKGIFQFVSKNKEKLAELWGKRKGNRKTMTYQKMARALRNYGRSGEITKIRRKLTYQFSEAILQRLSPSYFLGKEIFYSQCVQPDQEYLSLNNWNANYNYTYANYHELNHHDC
# How it was run: as §1
# ELF4 = ELF4 (Homo sapiens, UniProt Q99607 1-663); details: protein: recombinant; tags: N-terminal GST; dsDNA, one strand shown
# ELF4, sequence (Q99607 whole entry): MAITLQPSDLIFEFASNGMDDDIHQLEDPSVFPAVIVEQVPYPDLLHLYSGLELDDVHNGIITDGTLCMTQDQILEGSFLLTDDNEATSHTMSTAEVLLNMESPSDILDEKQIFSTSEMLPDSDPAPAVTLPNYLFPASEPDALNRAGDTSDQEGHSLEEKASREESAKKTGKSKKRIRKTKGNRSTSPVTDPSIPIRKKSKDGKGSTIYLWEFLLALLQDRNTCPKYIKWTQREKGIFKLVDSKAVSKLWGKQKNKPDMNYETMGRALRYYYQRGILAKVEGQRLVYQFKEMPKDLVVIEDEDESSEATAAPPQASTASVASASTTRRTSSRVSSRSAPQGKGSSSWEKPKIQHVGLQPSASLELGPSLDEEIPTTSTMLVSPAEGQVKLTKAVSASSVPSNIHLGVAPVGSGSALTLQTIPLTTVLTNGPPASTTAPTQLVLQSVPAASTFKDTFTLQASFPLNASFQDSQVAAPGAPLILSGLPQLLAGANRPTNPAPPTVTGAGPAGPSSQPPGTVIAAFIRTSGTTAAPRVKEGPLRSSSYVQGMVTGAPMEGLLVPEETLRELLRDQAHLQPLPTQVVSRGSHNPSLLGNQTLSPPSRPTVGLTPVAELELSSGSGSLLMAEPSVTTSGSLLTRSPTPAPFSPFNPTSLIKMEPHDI
# How it was run: as §1
# ELK4 = molecular target: T9, ELK4 (Homo sapiens, UniProt P28324-2 1-405); details: protein: recombinant; tags: N-terminal GST; dsDNA, one strand shown
# T9 sequence: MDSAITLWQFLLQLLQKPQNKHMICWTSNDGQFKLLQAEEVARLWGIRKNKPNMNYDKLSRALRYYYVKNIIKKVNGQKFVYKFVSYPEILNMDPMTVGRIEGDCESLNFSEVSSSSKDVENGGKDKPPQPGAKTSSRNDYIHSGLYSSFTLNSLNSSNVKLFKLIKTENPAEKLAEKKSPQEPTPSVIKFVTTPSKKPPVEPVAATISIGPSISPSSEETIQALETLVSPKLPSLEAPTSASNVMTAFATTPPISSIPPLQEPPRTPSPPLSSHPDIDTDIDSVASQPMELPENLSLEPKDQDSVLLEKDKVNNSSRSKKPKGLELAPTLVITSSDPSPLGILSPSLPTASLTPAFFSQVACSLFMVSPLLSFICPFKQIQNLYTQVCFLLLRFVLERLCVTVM
# How it was run: as §1
# ETV2 = molecular target: T10, ETV2 (Homo sapiens, UniProt O00321 1-342); details: protein: recombinant; tags: N-terminal GST; dsDNA, one strand shown
# T10 sequence: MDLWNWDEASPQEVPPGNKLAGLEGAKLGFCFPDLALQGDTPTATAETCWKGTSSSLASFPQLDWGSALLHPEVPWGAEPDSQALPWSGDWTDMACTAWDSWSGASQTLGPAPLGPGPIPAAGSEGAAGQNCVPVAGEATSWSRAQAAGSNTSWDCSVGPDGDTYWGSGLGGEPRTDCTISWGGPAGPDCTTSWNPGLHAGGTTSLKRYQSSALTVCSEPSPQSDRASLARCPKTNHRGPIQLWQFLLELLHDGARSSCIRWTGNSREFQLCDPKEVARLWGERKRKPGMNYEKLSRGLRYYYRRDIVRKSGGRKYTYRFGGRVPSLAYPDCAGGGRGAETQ
# How it was run: as §1
# ELF3 = molecular target: T11, ELF3 (Homo sapiens, UniProt P78545 1-371); details: protein: recombinant; tags: N-terminal GST; dsDNA, one strand shown
# T11 sequence: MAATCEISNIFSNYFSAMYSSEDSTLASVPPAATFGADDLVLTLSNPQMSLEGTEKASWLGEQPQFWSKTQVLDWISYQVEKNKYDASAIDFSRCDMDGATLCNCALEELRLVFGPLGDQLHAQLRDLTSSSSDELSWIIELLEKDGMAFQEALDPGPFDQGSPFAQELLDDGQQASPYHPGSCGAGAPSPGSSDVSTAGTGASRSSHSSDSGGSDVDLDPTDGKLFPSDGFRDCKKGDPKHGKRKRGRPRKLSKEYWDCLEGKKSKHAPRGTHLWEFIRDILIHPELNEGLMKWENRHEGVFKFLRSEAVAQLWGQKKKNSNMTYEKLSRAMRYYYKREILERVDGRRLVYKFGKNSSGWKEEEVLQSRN
# How it was run: as §1
# CRX = CRX (Homo sapiens, UniProt O43186 1-299); details: protein: recombinant; tags: N-terminal GST; dsDNA, one strand shown
# CRX, sequence (O43186 whole entry): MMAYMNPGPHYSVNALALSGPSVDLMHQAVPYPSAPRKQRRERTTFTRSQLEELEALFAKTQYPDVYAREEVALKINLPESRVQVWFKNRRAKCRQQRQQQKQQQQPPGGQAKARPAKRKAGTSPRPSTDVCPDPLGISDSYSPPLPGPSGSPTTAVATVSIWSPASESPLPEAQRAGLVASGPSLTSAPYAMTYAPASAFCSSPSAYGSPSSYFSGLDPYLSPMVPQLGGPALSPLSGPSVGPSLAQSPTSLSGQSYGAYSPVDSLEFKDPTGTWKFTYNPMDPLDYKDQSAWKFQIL
# How it was run: as §1
# ETV1 = ETV1 (Homo sapiens, UniProt P50549 1-477); details: protein: recombinant; tags: N-terminal GST; dsDNA, one strand shown
# ETV1, sequence (P50549 whole entry): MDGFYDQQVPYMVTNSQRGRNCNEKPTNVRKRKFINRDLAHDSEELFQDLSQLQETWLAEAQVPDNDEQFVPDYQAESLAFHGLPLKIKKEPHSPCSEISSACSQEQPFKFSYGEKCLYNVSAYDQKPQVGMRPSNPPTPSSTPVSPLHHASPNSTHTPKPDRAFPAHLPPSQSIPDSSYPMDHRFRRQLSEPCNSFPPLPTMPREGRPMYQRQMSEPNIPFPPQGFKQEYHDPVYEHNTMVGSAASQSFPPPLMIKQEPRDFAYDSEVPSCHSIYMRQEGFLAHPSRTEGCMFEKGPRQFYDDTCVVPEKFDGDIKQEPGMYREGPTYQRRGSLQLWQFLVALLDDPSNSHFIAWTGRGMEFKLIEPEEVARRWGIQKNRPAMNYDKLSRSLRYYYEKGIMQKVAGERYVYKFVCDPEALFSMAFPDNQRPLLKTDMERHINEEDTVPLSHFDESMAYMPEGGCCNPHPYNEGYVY
# How it was run: as §1
sequence,measurement,setting,value
CAATTT,binding signal,FLI1,"1.26 fold enrichment (6-mer frequency, TF over GST control)"
same,binding signal,ELK1,"1.35 fold enrichment (6-mer frequency, TF over GST control)"
same,binding signal,GABPA,"1.37 fold enrichment (6-mer frequency, TF over GST control)"
same,binding signal,ERG,"1.43 fold enrichment (6-mer frequency, TF over GST control)"
same,binding signal,ELF1,"1.29 fold enrichment (6-mer frequency, TF over GST control)"
same,binding signal,EHF,"1.28 fold enrichment (6-mer frequency, TF over GST control)"
same,binding signal,SPI1,"1.32 fold enrichment (6-mer frequency, TF over GST control)"
same,binding signal,SPIB,"1.43 fold enrichment (6-mer frequency, TF over GST control)"
same,binding signal,ELK3,"1.12 fold enrichment (6-mer frequency, TF over GST control)"
same,binding signal,FEV,"1.5 fold enrichment (6-mer frequency, TF over GST control)"
same,binding signal,ETV5,"1.29 fold enrichment (6-mer frequency, TF over GST control)"
same,binding signal,HSF1,"1.15 fold enrichment (6-mer frequency, TF over GST control)"
same,binding signal,SPIC,"1.26 fold enrichment (6-mer frequency, TF over GST control)"
same,binding signal,ELF4,"1.35 fold enrichment (6-mer frequency, TF over GST control)"
same,binding signal,ELK4,"1.31 fold enrichment (6-mer frequency, TF over GST control)"
same,binding signal,ETV2,"1.44 fold enrichment (6-mer frequency, TF over GST control)"
same,binding signal,ELF3,"1.53 fold enrichment (6-mer frequency, TF over GST control)"
same,binding signal,CRX,"1.07 fold enrichment (6-mer frequency, TF over GST control)"
same,binding signal,ETV1,"1.35 fold enrichment (6-mer frequency, TF over GST control)"
